Source: PubChem (National Center for Advancing Translational Sciences (NCATS))
TDP1 cell CPT: qHTS for Inhibitors of human tyrosyl-DNA phosphodiesterase 1 (TDP1): qHTS in cells in presence of CPT; chicken DT40 Tdp1-/-;hTDP1 cells + 20 nM CPT, ATP luminescence, 48 h; Potency, µM (top dose mostly 46.2 µM), for the others: at the top dose activity change, negative = growth inhibition, hits mostly inhibitors; 12% of 420,000 active; note: potency is the fitted concentration of half-maximal effect; % is set by controls: 0 for no effect and ±100 for the full control effect; nearly all actives have a fitted effect of over 55% in size
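Cell growth measured by CellTiter-Glo luminescence after a minimum 48 h, 37 C compound exposure with 20 nM CPT in Tdp1-knockout DT40 cells stably expressing hTDP1, seeded 400/well; qHTS titration format.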
IL1B secr inh: qHTS for Inhibitors of Inflammasome Signaling: IL-1-beta AlphaLISA Primary Screen; 4.7% of 360,000 active; AID 743279, 2014; THP-1 LPS/ATP IL-1B secretion, AlphaLISA, 16 h; stronger effect = lower value; activity change, % at 57.5 µM; in the data active = activity change below about -50%; inconclusive = mostly about -30% to -49%; note: % is set by controls: 0 for no effect and ±100 for the full control effect
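THP-1 cells pretreated 1 hr with compounds (up to 57.5 uM final), then stimulated with LPS (250 ng/mL final) plus ATP (1.25 mM final); secreted IL-1B measured by AlphaLISA after 16 hr, decreased signal indicating inhibition.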
TGFb SMAD3 inh: qHTS for Inhibitors of TGF-b; Potency, µM (titrated, usually from 46.1 µM), inactives show top-dose activity, negative = inhibition, actives largely listed as inhibitors; AID 588855, 2011; 1.2% of 410,000 active; HepG2 CAGA-GFP TGF-b/SMAD3 reporter, GFP fluorescence, 18 h; TGF-beta stimulated, 500 pg/mL final; note: potency is the fitted concentration of half-maximal effect; % is set by controls: 0 for no effect and ±100 for the full control effect; nearly all actives have a fitted effect of over 65% in size
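Cell-based qHTS in HEPG2 carrying a CAGA-GFP Smad reporter; compounds added before 500 pg/mL final TGF-beta, 18 h incubation at 37 degrees C, GFP fluorescence quantified per cell by imaging cytometry.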
DT40 TDP1 no CPT: qHTS for Inhibitors of human tyrosyl-DNA phosphodiesterase 1 (TDP1): qHTS in cells in absence of CPT; DT40 Tdp1-/- hTDP1 cells, no CPT, ATP luminescence, 48 h; Potency, µM (highest dose often 46.2 µM), inactives show top-dose activity change, negative = growth inhibition, usual class: inhibitors; 15% of 420,000 active; note: potency is the fitted concentration of half-maximal effect; % is set by controls: 0 for no effect and ±100 for the full control effect; nearly all actives have a fitted effect of over 55% in size
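Stably hTDP1-transfected Tdp1-null chicken DT40 cells were treated with library compounds minus camptothecin and grown for at least 48 hr at 37 °C, after which cellular ATP was quantified by luminescence.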
HepG2 viability: qHTS for Inhibitors of TGF-b: Cytotox Counterscreen | HepG2 CAGA-GFP viability, ATP luminescence, 18 h | Potency, µM (titrated, usually from 46.1 µM), for inactives: at the highest dose activity change, negative = cytotoxicity, hits mostly cytotoxic | 0.76% of 410,000 active | AID 588856, 2011; note: potency is the fitted concentration of half-maximal effect
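HepG2 CAGA-GFP cells (1000/well, DMEM with 1% FBS) received compound, then TGF-beta at 500 pg/mL final, and were incubated 18 hours at 37 degrees C. Viability was read by CellTiter-Glo luminescence. Media-only wells were set as complete cell-killing and DMSO as no toxicity.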
TDP1 block: qHTS Assay for Inhibitors of Tyrosyl-DNA Phosphodiesterase (TDP1). recombinant TDP1, AlphaScreen DNA substrate cleavage. Potency, µM (series often up to 130 µM), for the others: top-dose activity change, negative = inhibition, actives largely listed as inhibitors. 0.28% of 350,000 active; note: potency is the fitted concentration of half-maximal effect; % is set by controls: 0 for no effect and ±100 for the full control effect; nearly all actives have a fitted effect of over 40% in size
Target sequence (Q9NUW8 whole entry, looked up): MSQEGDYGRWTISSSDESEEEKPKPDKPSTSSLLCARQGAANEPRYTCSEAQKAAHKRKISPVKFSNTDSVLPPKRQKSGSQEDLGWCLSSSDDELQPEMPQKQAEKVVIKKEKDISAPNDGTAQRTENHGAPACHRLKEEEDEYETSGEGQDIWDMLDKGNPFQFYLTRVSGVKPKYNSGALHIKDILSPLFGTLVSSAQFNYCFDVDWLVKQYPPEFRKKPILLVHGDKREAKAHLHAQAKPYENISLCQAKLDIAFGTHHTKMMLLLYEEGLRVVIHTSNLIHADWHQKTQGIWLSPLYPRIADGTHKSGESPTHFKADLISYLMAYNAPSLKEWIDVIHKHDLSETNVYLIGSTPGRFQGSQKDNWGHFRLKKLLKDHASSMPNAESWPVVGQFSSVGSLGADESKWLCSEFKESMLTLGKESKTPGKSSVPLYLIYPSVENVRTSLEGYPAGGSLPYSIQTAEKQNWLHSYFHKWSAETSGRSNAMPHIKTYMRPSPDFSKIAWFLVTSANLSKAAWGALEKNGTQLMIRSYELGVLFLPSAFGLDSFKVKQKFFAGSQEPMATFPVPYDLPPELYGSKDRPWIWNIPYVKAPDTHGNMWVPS
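Recombinant E. coli-expressed Tdp1 (1 nM) preincubated with compound 15 min at RT, then 5'-biotin/3'-phosphotyrosine-FITC DNA substrate (15 nM) added for 5 min. AlphaScreen beads (10 ug/ml) added, 10 min RT; tyrosine-FITC cleavage read as signal loss.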
Starred values were filed as active, the others as inactive; ? = inconclusive; nt = not tested or not shown; ! = repeats disagree; [ ] = dose if it differs, or a comment. Hits are enriched below; roughly 18% of the tested compounds scored in any of these assays. Unless noted, calls come from the whole dose curve; as a rule, active = well fitted curve in the direction sought with a large enough effect; inconclusive = small, poorly fitted or top-dose-only effect, or another doubt; inactive = no such curve, though single readings can be large; an effect the other way counts as inactive or inconclusive.

SMILES	TDP1 cell CPT	IL1B secr inh	TGFb SMAD3 inh	DT40 TDP1 no CPT	HepG2 viability	TDP1 block
Cc1ccc(NC(=O)c2ccccc2[N+](=O)[O-])nc1	?	4	6%	?	26%	8%
CN(C)S(=O)(=O)c1cccc(C(=O)NCC(=O)NC2CCN(Cc3ccccc3)CC2)c1	-17%	19	-3%	?	-6%	-3%
NC(=O)C1CCN(C(=O)CCc2nc3sc4c(c3c(=O)[nH]2)CCCC4)CC1	-1%	15	?	-2%	0%	nt
Cc1cc(C(=O)Nc2ccc(OCc3ccccc3)cc2)c(C)o1	?	-60*	-1%	?	-8%	2%
Cc1ccc(NC(=O)CNC(=O)c2ccco2)c(Cl)c1	1%	48	-7%	-27%	-3%	nt
CCOC(=O)[C@]12CCCC=C1N(Cc1ccc3c(c1)OCO3)C(=O)[C@H](CC(=O)NCc1ccc(OC)c(OC)c1)C2	?	-5	nt	?	nt	nt
Cc1cc(N2CCCC2)nc2ccc(NC(=S)NC(C)C)cc12	?	-15	10%	16µM*	-2%	0%
COc1cc2ncnc(NCc3ccc(C)o3)c2cc1OC	?	-18	-5%	21µM*	-9%	5%
O=C(CC1CCCCC1)NCCS(=O)(=O)N1CCN(c2ccccc2)CC1	-19%	8	-4%	-28%	-12%	-2%
COc1ccc(CCNC(=O)c2cc(-c3ccccc3OC)on2)cc1OC	?	?	-16%	21µM*	-28%	-1%
CC1CCN(S(=O)(=O)c2cc3c4c(c2)C(C)C(=O)N4CCC3)CC1 (centres undefined)	-4%	10	8%	-1%	5%	7%
O=C(CCl)c1ccc(Cc2ncc(C(F)(F)F)cc2Cl)s1	3.3µM*	-104*	-8%	5.2µM*	-21%	5%
CC1C(=O)Nc2ccccc2N1C(=O)c1ccc(O)cc1 (centres undefined)	5%	-19	-12%	5%	5%	nt
OC(Cc1ccccc1Br)c1ncc(-c2ccc(Cl)cc2)[nH]1 (centres undefined)	?	-4	?	?	-44%	nt
COc1cc(CN2CCC3(CCC(CNC(=O)c4ccccc4)O3)CC2)cc(OC)c1 (centres undefined)	10µM*	nt	nt	?	nt	nt
COc1ncc2nc(CCc3ccccc3)c(=O)n(C3CC3)c2n1	3%	nt	nt	?	nt	nt
COc1cccc(NC(=O)c2ccccc2)c1	1%	-1	3%	10%	-7%	-3%
COc1cc(C(=O)NCc2cccnc2)ccc1OCC(=O)Nc1cccc(C(F)(F)F)c1	5.2µM*	-7	-9%	3.7µM*	-37%	3%[0.505 µM]
O=C(c1ccc(C#CC2(O)CCCCC2)cc1)N1CCN(C(c2ccccc2)c2ccccc2)CC1	?	-58*	?	?	4%	9%
CC(=O)CCc1oc2ccc(C)cc2c1-c1ccc(C)o1	12µM*	-1	4%	15µM*	-17%	2%
Cc1ccc2nc(-c3ccc(NC(=S)NCCC(C)C)cc3)sc2c1	0%	-9	-24%	?	-4%	nt
CCn1c(C(=O)N2CCC(C(=O)NCCCSC3CCCCC3)CC2)cc2sccc21	?	2	?	18µM*	-43%	5%
Cc1cc(=O)[nH]c(SCC(=O)OCc2ccccc2)c1C#N	-38%	-2	0%	-22%	-19%	5%
CCc1ccc(/C=N/NC(=O)c2cc(-c3ccccc3OC)nc3ccccc23)s1	4.1µM*	-6	?	12µM*	-2%	6%
Cc1ccc(S(=O)(=O)N2CCN(Cc3cc(=O)n4ccccc4n3)CC2)c(C)c1	?	45	-14%	-2%	-42%	1%
SMILES	TDP1 cell CPT	IL1B secr inh	TGFb SMAD3 inh	DT40 TDP1 no CPT	HepG2 viability	TDP1 block
Cc1ccc(-n2c(=O)c3c(c4cc(C)ccc4n3C)n(Cc3ccc(F)cc3)c2=O)cc1	-8%	nt	10%	-19%	-20%	6%
Cc1cccc(C)c1NC(=O)C(c1ccccc1)n1c(=O)c(-c2cc3ccccc3[nH]2)nc2ccccc21 (centres undefined)	16µM*	6	nt	15µM*	nt	nt
Cc1cc(/C=C2/NC(=O)NC2=O)c(C)n1-c1ccccn1	-5%	42	7%	-10%	-3%	2%
CC(NC(=O)c1ccc(S(=O)(=O)N(C)C)cc1)c1ccc(-n2ccnc2)cc1 (centres undefined)	23%	18	7%	-27%	-4%	9%
O=C1CC[C@@H](CN(Cc2ccccn2)Cc2nc(-c3ccc(C(F)(F)F)cc3)no2)N1	-6%	33	2%	-22%	0%	5%
O=C(Oc1ccccc1)c1ccccc1O	-10%	nt	nt	3%	nt	-14%
Cc1ccccc1C(=O)NCCOc1ccccc1Cl	11%	-5	-8%	-2%	-24%	nt
NS(=O)(=O)c1ccc(CCNc2nc3c(-c4cccc(F)c4)nnn3c3ccccc23)cc1	?	27	?	12µM*	-24%	8%
CC(CC(O)C1OC1(C)C)C1CCC2(C)C3=CCC4C(C)(C)C(=O)CCC4(C)C3CC[C@@]12C (some centres undefined)	5.2µM*	nt	nt	7.3µM*	nt	10%[56.1 µM]
Cc1cccc(NC2=C(NC(=O)c3ccccc3)C(=O)c3ccccc3C2=O)c1	10µM*	-74*	?	12µM*	-99%	9%
COc1ccccc1OC[C@H](O)COC(N)=O	nt	nt	nt	nt	nt	13%[21 µM]
CCOC(=O)[C@@H]1[C@H]2COc3ccc(Br)cc3[C@@H]2N2C(=O)N(c3ccc(C(F)(F)F)cc3)C(=O)[C@@]12C	21µM*	13	-1%	23µM*	-3%	nt
COc1ccc(N2CCN(C(=O)COc3ccc(S(=O)(=O)N4CCOCC4)cc3C)CC2)cc1	?	-2	-25%	23µM*	-24%	9%
